From the supplement of paper PMC7411054
Counter-ions that a name gives are not always drawn.

Key:
Assay in all cases: phenotypically active (imaging signature differs from DMSO and reproducible) at any of 0.3-9 uM (binary (1 = active, 0 = inactive)); higher = active
Settings in all cases: treatment time: 24 h
A549-ACTB-RAB5A = test system: A549-ACTB-RAB5A
Method in brief: (§1)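 After 24 h at 0.3, 1, 3 or 9 µM, with four wells per treatment, fifteen gene-edited A549, HepG2 and WPMY1 reporter lines carrying BFP, GFP and RFP/FusionRed were imaged live. Each well's live-cell features were expressed relative to solvent control wells. Deviation required ≥3 of 4 wells past the 95th percentile of control Euclidean distances, and reproducibility a median replicate Pearson correlation over the 95th percentile of non-replicates. Phenotypic activity rested on both.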

A549-CANX-COX4 = test system: A549-CANX-COX4
Method in brief: as §1

A549-GM130-SQSTM1 = test system: A549-GM130-SQSTM1
Method in brief: as §1

A549-TP53BP1-CLTA = test system: A549-TP53BP1-CLTA
Method in brief: as §1

A549-TUBA1B-RELA = test system: A549-TUBA1B-RELA
Method in brief: as §1

HepG2-ACTB-RAB5A = test system: HepG2-ACTB-RAB5A
Method in brief: as §1

HepG2-CANX-COX4 = test system: HepG2-CANX-COX4
Method in brief: as §1

HepG2-GM130-SQSTM1 = test system: HepG2-GM130-SQSTM1
Method in brief: as §1

HepG2-TP53BP1-CLTA = test system: HepG2-TP53BP1-CLTA
Method in brief: as §1

HepG2-TUBA1B-RELA = test system: HepG2-TUBA1B-RELA
Method in brief: as §1

WPMY1-ACTB-RAB5A = test system: WPMY1-ACTB-RAB5A
Method in brief: as §1

WPMY1-CANX-COX4 = test system: WPMY1-CANX-COX4
Method in brief: as §1

WPMY1-GM130-SQSTM1 = test system: WPMY1-GM130-SQSTM1
Method in brief: as §1

WPMY1-TP53BP1-CLTA = test system: WPMY1-TP53BP1-CLTA
Method in brief: as §1

WPMY1-TUBA1B-RELA = test system: WPMY1-TUBA1B-RELA
Method in brief: as §1

Measured: phenotypically active

CC(C)(C)NC[C@H](O)c1ccc(O)c(CO)c1 [levalbuterol]
inactive: A549-ACTB-RAB5A 0 | A549-CANX-COX4 0 | A549-GM130-SQSTM1 0 | A549-TP53BP1-CLTA 0 | A549-TUBA1B-RELA 0 | HepG2-ACTB-RAB5A 0 | HepG2-CANX-COX4 0 | HepG2-GM130-SQSTM1 0 | HepG2-TP53BP1-CLTA 0 | HepG2-TUBA1B-RELA 0 | WPMY1-ACTB-RAB5A 0 | WPMY1-CANX-COX4 0 | WPMY1-GM130-SQSTM1 0 | WPMY1-TP53BP1-CLTA 0 | WPMY1-TUBA1B-RELA 0

OCC(CO)N[C@H]1C[C@](O)(CO)[C@@H](O)[C@H](O)[C@H]1O [Voglibose]
inactive: A549-ACTB-RAB5A 0 | A549-CANX-COX4 0 | A549-GM130-SQSTM1 0 | A549-TP53BP1-CLTA 0 | A549-TUBA1B-RELA 0 | HepG2-ACTB-RAB5A 0 | HepG2-CANX-COX4 0 | HepG2-GM130-SQSTM1 0 | HepG2-TP53BP1-CLTA 0 | HepG2-TUBA1B-RELA 0 | WPMY1-ACTB-RAB5A 0 | WPMY1-CANX-COX4 0 | WPMY1-GM130-SQSTM1 0 | WPMY1-TP53BP1-CLTA 0 | WPMY1-TUBA1B-RELA 0

O=C(O)[C@H](Cc1c[nH]c2ccccc12)N1C(=O)c2ccccc2C1=O
inactive: A549-ACTB-RAB5A 0 | A549-CANX-COX4 0 | A549-GM130-SQSTM1 0 | A549-TP53BP1-CLTA 0 | A549-TUBA1B-RELA 0 | HepG2-ACTB-RAB5A 0 | HepG2-CANX-COX4 0 | HepG2-GM130-SQSTM1 0 | HepG2-TP53BP1-CLTA 0 | HepG2-TUBA1B-RELA 0 | WPMY1-ACTB-RAB5A 0 | WPMY1-CANX-COX4 0 | WPMY1-GM130-SQSTM1 0 | WPMY1-TP53BP1-CLTA 0 | WPMY1-TUBA1B-RELA 0

CCCc1nn(C)c2c(=O)[nH]c(-c3cc(S(=O)(=O)N4CCN(C)CC4)ccc3OCC)nc12 [Sildenafil citrate]
inactive: A549-ACTB-RAB5A 0 | A549-CANX-COX4 0 | A549-GM130-SQSTM1 0 | A549-TP53BP1-CLTA 0 | A549-TUBA1B-RELA 0 | HepG2-ACTB-RAB5A 0 | HepG2-CANX-COX4 0 | HepG2-GM130-SQSTM1 0 | HepG2-TP53BP1-CLTA 0 | HepG2-TUBA1B-RELA 0 | WPMY1-ACTB-RAB5A 0 | WPMY1-CANX-COX4 0 | WPMY1-GM130-SQSTM1 0 | WPMY1-TP53BP1-CLTA 0 | WPMY1-TUBA1B-RELA 0

CCOC(=O)Nc1ccc2c(c1)N(C(=O)CCN1CCOCC1)c1ccccc1S2 [moracizine]
inactive: A549-ACTB-RAB5A 0 | A549-CANX-COX4 0 | A549-GM130-SQSTM1 0 | A549-TP53BP1-CLTA 0 | A549-TUBA1B-RELA 0 | HepG2-ACTB-RAB5A 0 | HepG2-CANX-COX4 0 | HepG2-GM130-SQSTM1 0 | HepG2-TP53BP1-CLTA 0 | HepG2-TUBA1B-RELA 0 | WPMY1-ACTB-RAB5A 0 | WPMY1-CANX-COX4 0 | WPMY1-GM130-SQSTM1 0 | WPMY1-TP53BP1-CLTA 0 | WPMY1-TUBA1B-RELA 0

C[N+](C)(C)CCCCCC[N+](C)(C)C [Hexamethonium bromide]
inactive: A549-ACTB-RAB5A 0 | A549-CANX-COX4 0 | A549-GM130-SQSTM1 0 | A549-TP53BP1-CLTA 0 | A549-TUBA1B-RELA 0 | HepG2-ACTB-RAB5A 0 | HepG2-CANX-COX4 0 | HepG2-GM130-SQSTM1 0 | HepG2-TP53BP1-CLTA 0 | HepG2-TUBA1B-RELA 0 | WPMY1-ACTB-RAB5A 0 | WPMY1-CANX-COX4 0 | WPMY1-GM130-SQSTM1 0 | WPMY1-TP53BP1-CLTA 0 | WPMY1-TUBA1B-RELA 0

COc1cc2c(cc1OC)C(=O)C(CC1CCN(Cc3ccccc3)CC1)C2 (stereo not given) [donepezil]
inactive: A549-ACTB-RAB5A 0 | A549-CANX-COX4 0 | A549-GM130-SQSTM1 0 | A549-TP53BP1-CLTA 0 | A549-TUBA1B-RELA 0 | HepG2-ACTB-RAB5A 0 | HepG2-CANX-COX4 0 | HepG2-GM130-SQSTM1 0 | HepG2-TP53BP1-CLTA 0 | HepG2-TUBA1B-RELA 0 | WPMY1-ACTB-RAB5A 0 | WPMY1-CANX-COX4 0 | WPMY1-GM130-SQSTM1 0 | WPMY1-TP53BP1-CLTA 0 | WPMY1-TUBA1B-RELA 0

C[C@]1(OC(=O)/C=C/c2ccccc2)C[C@@H](O)[C@]2(O)C=CO[C@@H](O[C@@H]3O[C@H](CO)[C@@H](O)[C@H](O)[C@H]3O)[C@@H]21 [Harpagoside]
inactive: A549-ACTB-RAB5A 0 | A549-CANX-COX4 0 | A549-GM130-SQSTM1 0 | A549-TP53BP1-CLTA 0 | A549-TUBA1B-RELA 0 | HepG2-ACTB-RAB5A 0 | HepG2-CANX-COX4 0 | HepG2-GM130-SQSTM1 0 | HepG2-TP53BP1-CLTA 0 | HepG2-TUBA1B-RELA 0 | WPMY1-ACTB-RAB5A 0 | WPMY1-CANX-COX4 0 | WPMY1-GM130-SQSTM1 0 | WPMY1-TP53BP1-CLTA 0 | WPMY1-TUBA1B-RELA 0

C#C[C@]1(O)CC[C@H]2[C@@H]3CCC4=Cc5oncc5C[C@]4(C)[C@H]3CC[C@@]21C [danazol]
inactive: A549-ACTB-RAB5A 0 | A549-CANX-COX4 0 | A549-GM130-SQSTM1 0 | A549-TP53BP1-CLTA 0 | A549-TUBA1B-RELA 0 | HepG2-ACTB-RAB5A 0 | HepG2-CANX-COX4 0 | HepG2-GM130-SQSTM1 0 | HepG2-TP53BP1-CLTA 0 | HepG2-TUBA1B-RELA 0 | WPMY1-ACTB-RAB5A 0 | WPMY1-CANX-COX4 0 | WPMY1-GM130-SQSTM1 0 | WPMY1-TP53BP1-CLTA 0 | WPMY1-TUBA1B-RELA 0

CCc1ccc(CCOc2ccc(CC3SC(=O)NC3=O)cc2)nc1 (stereo not given) [Pioglitazone hydrochloride]
inactive: A549-ACTB-RAB5A 0 | A549-CANX-COX4 0 | A549-GM130-SQSTM1 0 | A549-TP53BP1-CLTA 0 | A549-TUBA1B-RELA 0 | HepG2-ACTB-RAB5A 0 | HepG2-CANX-COX4 0 | HepG2-GM130-SQSTM1 0 | HepG2-TP53BP1-CLTA 0 | HepG2-TUBA1B-RELA 0 | WPMY1-ACTB-RAB5A 0 | WPMY1-CANX-COX4 0 | WPMY1-GM130-SQSTM1 0 | WPMY1-TP53BP1-CLTA 0 | WPMY1-TUBA1B-RELA 0

COc1ccc([C@@H]2CC(=O)c3c(O)cc(O[C@@H]4O[C@H](CO[C@@H]5O[C@@H](C)[C@H](O)[C@@H](O)[C@H]5O)[C@@H](O)[C@H](O)[C@H]4O)cc3O2)cc1O [Hesperidin]
inactive: A549-ACTB-RAB5A 0 | A549-CANX-COX4 0 | A549-GM130-SQSTM1 0 | A549-TP53BP1-CLTA 0 | A549-TUBA1B-RELA 0 | HepG2-ACTB-RAB5A 0 | HepG2-CANX-COX4 0 | HepG2-GM130-SQSTM1 0 | HepG2-TP53BP1-CLTA 0 | HepG2-TUBA1B-RELA 0 | WPMY1-ACTB-RAB5A 0 | WPMY1-CANX-COX4 0 | WPMY1-GM130-SQSTM1 0 | WPMY1-TP53BP1-CLTA 0 | WPMY1-TUBA1B-RELA 0
